# Several values for one entry are separate records, joined by “and”; a condition that tells them apart may be missing. Equal values may be shown once. Activity calls are given as the source filed them. Calls follow the shape of the dose curve; as a rule, active = well fitted inhibition curve with a large enough effect; inconclusive = small, poorly fitted or top-dose-only effect; inactive = flat fitted curve, though single readings scatter.
# Experiment: Quantitative high throughput screen for delayed death inhibitors of the malarial parasite plastid, 48 hour incubation.
# Conditions: P. falciparum in erythrocytes, luciferase growth
# Description: NIH Molecular Libraries Probe Production Network [MLPCN] NIH Chemical Genomics Center [NCGC] MLPCN Grant: R21 NS059500 Assay Provider: David Fidock and Eric Ekland, Columbia University The goal of this screen is to discover new antimalarial compounds that act by inhibiting the development of the apicoplast in the malarial parasite Plasmodium falciparum. The biochemical processes that make this organelle essential for erythrocytic stage parasites are not well understood. However, antibiotics, such as azithromycin and tetracycline, which target the apicoplast translational machinery, have a potent antimalarial effect. […] We have developed a cell-based assay that measures parasite growth based on the expression of an integrated copy of a firefly luciferase reporter. To detect small molecules that cause this 'delayed death' phenotype, erythrocytes infected with the luciferase-expressing parasites were incubated with compounds for either one or two generations, corresponding to 48 and 96 hours, respectively. Compounds that inhibit parasite growth in the second generation, but not the first, should be enriched in antimalarials that target the apicoplast. Growth inhibition is detected by a decrease in luciferase activity
# Four microliters of culture medium (RPMI 1640 with 0.5% w/v Albumax (GIBCO), 24 mM sodium bicarbonate and 10 ug/mL gentamycin) were dispensed by a Multi-drop Combi into white solid 1536-well plates (Grenier) and 23 nL compound was added by a pin tool. Four microliters of infected erythrocytes (2% hematocrit, 0.1% parasitemia final concentration) in culture medium were dispensed and the plates incubated for 48 hours at 37 C in 5% CO2. Two microliters of luciferase detection reagent was added and luminescence was detected by a ViewLux (PerkinElmer) reader
row,Compound,Potency
1,C[C@@H]1CN([C@@H](C)CO)C(=O)c2cc(NC(=O)Nc3ccccc3)ccc2O[C@@H](C)C/C=C/CO[C@H]1CN(C)S(=O)(=O)c1ccc(F)cc1,142 nM (active)
2,COCOC[C@H](C)N1C[C@@H](C)[C@H](CN(C)S(=O)(=O)c2ccc(F)cc2)OCCCC[C@H](C)Oc2ccc(NC(=O)Nc3ccccc3)cc2C1=O,10 nM (active)
3,C[C@@H]1CN(CCO[Si](C)(C)C(C)(C)C)C(=O)c2cc(NC(=O)Nc3ccccc3)ccc2O[C@@H](C)CCCCO[C@H]1CN(C)S(=O)(=O)c1ccc(F)cc1,56.5 nM (active)
4,C[C@@H]1CN([C@@H](C)CO)C(=O)c2cc(NC(=O)Nc3ccccc3)ccc2O[C@@H](C)CCCCO[C@H]1CN(C)S(=O)(=O)c1cccnc1,2830 nM (active)
5,COc1ccc(COCCN2C[C@@H](C)[C@H](CN(C)S(=O)(=O)c3ccc(F)cc3)OCCCC[C@H](C)Oc3ccc(NC(=O)Nc4ccccc4)cc3C2=O)cc1,100 nM (active)
6,C[C@@H]1CN([C@@H](C)CO)C(=O)c2cc(NC(=O)Nc3ccccc3)ccc2O[C@@H](C)CCCCO[C@H]1CN(C)C(=O)OC(C)(C)C,565 nM (active)
7,C[C@@H]1CN([C@@H](C)CO)C(=O)c2cc(NC(=O)Nc3ccccc3)ccc2O[C@@H](C)CCCCO[C@H]1CN(C)S(=O)(=O)c1ccc(C(F)(F)F)cc1,896 nM (active)
8,C[C@@H]1CN([C@@H](C)COC(=O)C(C)(C)C)C(=O)c2cc(NC(=O)Nc3ccccc3)ccc2O[C@@H](C)CCCCO[C@H]1CN(C)S(=O)(=O)c1ccc(F)cc1,11.3 nM (active)
9,CC(C)NC(=O)Nc1ccc2c(c1)C(=O)N([C@@H](C)CO)C[C@@H](C)[C@H](CN(C)S(=O)(=O)c1ccc(F)cc1)OCCCC[C@H](C)O2,634 nM (active)
10,C=CCOC(=O)N(C)C[C@@H]1OCCCC[C@H](C)Oc2ccc(NC(=O)Nc3ccccc3)cc2C(=O)N([C@H](C)COC(=O)c2ccccc2)C[C@H]1C,504 nM (active)
11,C[C@@H]1CN([C@@H](C)COC(C)(C)C)C(=O)c2cc(NC(=O)Nc3ccccc3)ccc2O[C@@H](C)CCCCO[C@H]1CN(C)S(=O)(=O)c1ccc(F)cc1,1.3 nM (active)
12,C[C@@H]1CN([C@@H](C)CO)C(=O)c2cc(NC(=O)Nc3ccccc3)ccc2O[C@@H](C)CCCCO[C@H]1CN(C)S(=O)(=O)c1ccccc1F,634 nM (active)
13,C[C@@H]1CN([C@@H](C)CO)C(=O)c2cc(NC(=O)Nc3ccccc3)ccc2O[C@@H](C)CCCCO[C@H]1CN(C)S(=O)(=O)c1cccc(F)c1,10 nM (active)
14,C[C@@H]1CN([C@H](C)CO[Si](C)(C)C(C)(C)C)C(=O)c2cc(NC(=O)Nc3ccccc3)ccc2O[C@@H](C)CCCCO[C@H]1CN(C)S(=O)(=O)c1ccc(F)cc1,225 nM (active)
15,C[C@@H]1CN([C@@H](C)CO)C(=O)c2cc(NC(=O)Nc3ccccc3)ccc2O[C@@H](C)C/C=C\CO[C@H]1CN(C)S(=O)(=O)c1ccc(F)cc1,356 nM (active)
16,Cc1noc(C)c1NC(=O)Nc1ccc2c(c1)C(=O)N([C@@H](C)CO)C[C@@H](C)[C@H](CN(C)S(=O)(=O)c1ccc(F)cc1)OCCCC[C@H](C)O2,126 nM (active)
17,C[C@@H]1CN([C@@H](C)CO[Si](C)(C)C(C)(C)C)C(=O)c2cc(NC(=O)Nc3ccccc3)ccc2O[C@@H](C)CCCCO[C@H]1CN(C)S(=O)(=O)c1ccc(F)cc1,1.1 nM (active)

row,Compound,Potency
1,C[C@@H]1CN([C@@H](C)CO)C(=O)c2cc(Nc3nc4ccccc4o3)ccc2O[C@@H](C)CCCCO[C@H]1CN(C)S(=O)(=O)c1ccc(F)cc1,1590 nM (active)
2,COCCOCOC[C@H](C)N1C[C@@H](C)[C@H](CN(C)S(=O)(=O)c2ccc(F)cc2)OCCCC[C@H](C)Oc2ccc(NC(=O)Nc3ccccc3)cc2C1=O,11.3 nM (active)
3,CC(C)N1C[C@@H](C)[C@H](CN(C)S(=O)(=O)c2ccc(F)cc2)OCCCC[C@H](C)Oc2ccc(NC(=O)Nc3ccccc3)cc2C1=O,17.9 nM (active)
4,C[C@@H]1CN(CCO)C(=O)c2cc(NC(=O)Nc3ccccc3)ccc2O[C@@H](C)CCCCO[C@H]1CN(C)S(=O)(=O)c1ccc(F)cc1,179 nM (active)
5,C[C@@H]1CN([C@@H](C)CN=[N+]=[N-])C(=O)c2cc(NC(=O)Nc3ccccc3)ccc2O[C@@H](C)CCCCO[C@H]1CN(C)S(=O)(=O)c1ccc(F)cc1,3.6 nM (active)
6,C[C@@H]1CN([C@@H](C)CO)C(=O)c2cc(NC(=O)Nc3ccccc3)ccc2O[C@@H](C)CCCCO[C@H]1CN(C)Cc1ccc(C(F)(F)F)cc1,1000 nM (active)
7,C[C@@H]1CCCCO[C@H](CN(C)C(=O)Nc2ccc(F)cc2)[C@H](C)CN([C@@H](C)CO)C(=O)c2cc(NS(=O)(=O)c3ccccc3)ccc2O1,356 nM (active)
8,C[C@@H]1CN([C@@H](C)COC(=O)c2ccccc2)C(=O)c2cc(NC(=O)Nc3ccccc3)ccc2O[C@@H](C)CCCCO[C@H]1CN(C)S(=O)(=O)c1ccc(F)cc1,63.4 nM (active)
9,C=CCOC(=O)N(C)C[C@@H]1OCCCC[C@H](C)Oc2ccc(NC(=O)Nc3ccccc3)cc2C(=O)N([C@@H](C)CO)C[C@H]1C,356 nM (active)
10,C[C@@H]1CN(C)C(=O)c2cc(NC(=O)Nc3ccccc3)ccc2O[C@@H](C)CCCCO[C@@H]1CN(C)S(=O)(=O)c1ccc(F)cc1,1260 nM (active)
11,C[C@@H]1CN([C@@H](C)CO)C(=O)c2cc(N)ccc2O[C@@H](C)CCCCO[C@H]1CN(C)S(=O)(=O)c1ccc(F)cc1,159 nM (active)
12,Cc1noc(C)c1NC(=O)Nc1ccc2c(c1)C(=O)N(C(C)C)C[C@@H](C)[C@H](CN(C)S(=O)(=O)c1ccc(F)cc1)OCCCC[C@H](C)O2,63.4 nM (active) and 1.59 µM (active)
13,COc1ccc(COC[C@H](C)N2C[C@@H](C)[C@H](CN(C)Cc3ccc(OC)cc3)OCCCC[C@H](C)Oc3ccc(NC(=O)Nc4ccccc4)cc3C2=O)cc1,565 nM (active)
14,C=CCOC(=O)N(C)C[C@H]1OCCCC[C@H](C)Oc2ccc(NC(=O)Nc3ccccc3)cc2C(=O)N([C@@H](C)CO[Si](C)(C)C(C)(C)C)C[C@H]1C,283 nM (active)
15,C[C@@H]1CCCCO[C@@H](CN(C)Cc2ccc(F)cc2)[C@H](C)CN([C@@H](C)CO)C(=O)c2cc(NC(=O)Nc3ccccc3)ccc2O1,4000 nM (active)
16,C[C@@H]1CN([C@@H](C)COC(=O)c2ccccc2)C(=O)c2cc(NC(=O)Nc3ccccc3)ccc2O[C@@H](C)CCCCO[C@H]1CN(C)C(=O)OC(C)(C)C,400 nM (active)
